# According to ChEMBL document CHEMBL3988442, “University of Dundee, Small-Polar-MMV Screening Library” (2021):
# Among all 69,000 compounds or so, about 1,000 (1.4%) showed an effect of 50% or more. This excerpt belongs to a sample that is enriched for strong results.
# System: Leishmania donovani
# Assay: Leishmania intramacrophage assay
# Format: functional, organism-based
# Design: scale not given: in the data most compounds retested in dose-response had high values
compound,measurement,setting,value
Cc1nc(CN(C)c2nccc(C(F)(F)F)n2)cs1,Percent Effect,"30.3 µM, […]",5.886%
Cc1cnn(CCNc2nc(C)cc(N(C)C)n2)c1,Percent Effect,"30.3 µM, […]",-24.91%
COCCN1CCC(NC(=O)C/C=C/c2ccc(C(C)C)cc2)CC1,Percent Effect,"30.3 µM, […]",51.69%
CC(C)c1ccc(/C=C/CC(=O)NC2CCN(C(N)=O)C2)cc1 (configuration not stated),Percent Effect,"30.3 µM, […]",6.492%
CC(C)c1ccc(/C=C/CC(=O)NC2CCN(C(N)=O)CC2)cc1,Percent Effect,"30.3 µM, […]",-5.908%
O=C(CC1CC1)N1CCN(Cc2ccncc2)c2ncccc2C1.O=C(O)C(F)(F)F.O=C(O)C(F)(F)F,Percent Effect,"30.3 µM, […]",-1.398%
CCc1cc(C(=O)N2CCC3(CCCN(CC4CC4)C3=O)C2)cs1 (configuration not stated),Percent Effect,"30.3 µM, […]",12.28%
NC(=O)C1CN(Cc2c(O)ccc3oc4c(c23)CCCC4)CCO1 (configuration not stated),Percent Effect,"30.3 µM, […]",24.24%
Oc1ccc2oc3c(c2c1CN1CCOCC1)CCCC3,Percent Effect,"30.3 µM, […]",27.1%
O=C1NCCCc2c1oc1ccc(O)c(CN3CCOCC3)c21,Percent Effect,"30.3 µM, […]",56.93%
Cc1nc(CNCC2CN(C)CCO2)cs1 (configuration not stated),Percent Effect,"30 µM, 30.03 µM",33.12%
CN1CCOC(CNCc2csc(C3CCCCC3)n2)C1 (configuration not stated),Percent Effect,30 µM,56.43%
CN1CCOC(CNCc2csc(C3CCCC3)n2)C1 (configuration not stated),Percent Effect,30 µM,13.96%
COc1ccc(CN2C[C@@H]3CC[C@H](C2)N(Cc2snnc2C)C3)cc1,Percent Effect,"30.3 µM, […]",-20.42%
NS(=O)(=O)NCC1(c2ccccc2Br)CC1,Percent Effect,"30.3 µM, […]",94.29%
CS(=O)(=O)NCC1(c2ccccc2Br)CC1,Percent Effect,"30.3 µM, […]",-0.01271%
CN(C)S(=O)(=O)NCC1(c2ccccc2Br)CC1,Percent Effect,"30.3 µM, […]",-4.461%
CC(C)(O)c1cc(CC2(NCc3ccccc3Cl)COC2)no1,Percent Effect,"30.3 µM, […]",25.25%
Cc1ccc(C(C)NCc2cn(CCC(N)=O)c3ccccc23)cc1C (configuration not stated),Percent Effect,"30.3 µM, […]",88.97%
CC(NCc1cn(CCC(N)=O)c2ccccc12)c1nncn1C (configuration not stated),Percent Effect,"30.3 µM, […]",-7.777%
CC(C)n1cnnc1CCNCc1cn(CCC(N)=O)c2ccccc12,Percent Effect,"30.3 µM, […]",32.43%
O=C(Cn1c(=O)nc2n1C(=O)N(c1ccccc1)C2)NC1CCCCC1,Percent Effect,"30.3 µM, […]",-29.26%
COc1ccccc1CN1C(=O)O[C@@H]2CN(Cc3cccc(C)n3)C[C@@H]21,Percent Effect,"30.3 µM, […]",-18.87%
CC(C)c1nnc2n1CC(CNCc1nc3ccccc3s1)CC2 (configuration not stated),Percent Effect,"30.3 µM, […]",-6.919%
O=C(Nc1c(N2CCCC2)cccc1N1CCCC1)c1ccccn1,Percent Effect,"30.3 µM, […]",56.83%
O=C(Nc1c(N2CCCC2)cccc1N1CCCC1)c1cnsn1,Percent Effect,"30.3 µM, […]",-91.54%
O=C(Nc1c(N2CCCC2)cccc1N1CCCC1)c1cnccn1,Percent Effect,"30.3 µM, […]",2.563%
N#Cc1ccccc1CN1C[C@@H]2CC[C@H](C1)N(CC1CC1)C2=O,Percent Effect,"30 µM, 30.03 µM",6.562%
COc1ccc(CNC(=O)CCc2c(C)noc2C)cc1F,Percent Effect,"30.3 µM, […]",14.24%
c1ccc(Cc2nc(CNC3CCC4(CCNCC4)CC3)no2)cc1,Percent Effect,"30.3 µM, […]",-22.96%
CCOC(=O)N1CCN(C(=O)C2CC(=O)N(c3ccccc3Br)C2)CC1 (configuration not stated),Percent Effect,"30.3 µM, […]",15.14%
Cc1ccccc1NCc1nc2n(n1)CCCCC2,Percent Effect,"30.3 µM, […]",-2.813%
Cc1c(Cl)cccc1NCc1nc2n(n1)CCCCC2,Percent Effect,"30.3 µM, […]",55.49%
Cc1ccc(Cl)cc1NCc1nc2n(n1)CCCCC2,Percent Effect,"30.3 µM, […]",5.268%
Cl.Cl.O=C(NCc1cncc2c1CCN(Cc1cccc(F)c1)C2)C1CC1,Percent Effect,"30 µM, 30.03 µM",-3.8%
CC(NC(=O)NCCn1ccnc1)c1nncn1C (configuration not stated),Percent Effect,"30.3 µM, […]",-59.34%
CCc1nc(NC(=O)NCCc2scnc2C)nn1C,Percent Effect,"30.3 µM, […]",-19.54%
CCCC1CCCN(Cc2csc(-c3cnn(C)c3)n2)CC1 (configuration not stated),Percent Effect,"30 µM, 30.03 µM",-20.44%
CCCC1CCCN(Cc2csc(-c3ncccn3)n2)CC1 (configuration not stated),Percent Effect,30 µM,77.24%
CC1CCCN(Cc2csc(-c3ncccn3)n2)CC1 (configuration not stated),Percent Effect,"30 µM, 30.03 µM",43.73%
O=C1NC(c2cccnc2)=NC12CCN(CCCc1ccccc1)CC2,Percent Effect,"30.3 µM, […]",-4.495%
CC(CN1CCC2(CC1)N=C(c1cccnc1)NC2=O)c1ccccc1 (configuration not stated),Percent Effect,"30.3 µM, […]",100.2%
CC1=NC2(CCN(CC(C)c3ccccc3)CC2)C(=O)N1 (configuration not stated),Percent Effect,"30.3 µM, […]",10.6%
Cc1nc(CN2CCCC(CCc3ccc(F)c(F)c3)C2)c[nH]1 (configuration not stated),Percent Effect,"30.3 µM, […]",65.39%
Cc1nc(CN2CCCC(CCc3ccc(F)cc3F)C2)c[nH]1 (configuration not stated),Percent Effect,"30 µM, 30.03 µM",30.76%
Cc1nc(CN2CCCC(CCc3c(F)cccc3F)C2)c[nH]1 (configuration not stated),Percent Effect,"30 µM, 30.03 µM",47.92%
COCC1CN(C(=O)Nc2cc(-n3cccc3)ccc2F)CCO1 (configuration not stated),Percent Effect,"30.3 µM, […]",7.734%
CNC(=O)CN1CCOC(c2cccc(N)n2)C1 (configuration not stated),Percent Effect,"30.3 µM, […]",18.21%
CN(Cc1nnc(C2CC2)n1C)C1CCN(Cc2nccn2C)C1 (configuration not stated),Percent Effect,30 µM,20.02%
O=C(NCCc1nncn1C1CC1)C1(Cc2ccccc2)CCC1,Percent Effect,"30.3 µM, […]",8.956%
CN(C)CCN(Cc1ccccn1)Cc1ccnn1C1CCCCO1.O=C(O)CC(O)(CC(=O)O)C(=O)O (configuration not stated),Percent Effect,"30.3 µM, […]",29.57%
CC(=O)N1CCc2c(nc(N(C)C)nc2N(C)CCCC2CCCO2)C1 (configuration not stated),Percent Effect,"30.3 µM, […]",-1.539%
